The results in this text go back to PubChem BioAssay (NCI).

Test systems include SK-MEL-2 melanoma; EKVX NSCLC; SN12C renal; UO-31 renal; TK-10 renal; ACHN renal; CAKI-1 renal; A498 renal; CCRF-CEM leukemia; MOLT-4 leukemia; RPMI-8226 leukemia; OVCAR-8 ovarian; OVCAR-5 ovarian; OVCAR-4 ovarian; SK-OV-3 ovarian; OVCAR-3 ovarian; HS 578T breast; NCI/ADR-RES ovarian; IGROV1 ovarian; SR leukemia.
Common to all, as to assay: NCI-60 one-dose screen, 48 h (100 = growth as untreated, 0 = no growth, -100 = all killed)
Common to all, as to conditions: 10 µM unless noted

About 83,000 compounds went through this panel and 20% of them were active in at least one assay; those are over-represented in the sample as a whole.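 Interpretation: 100, growth as untreated; towards 0, rising growth inhibition; 0, no net growth; 0 to -100, cell death. Compounds scoring below 10 were considered active.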 Values without a mark were called inactive. Calls of active or inactive are those of the source.

Regarding `CN1CCCN(C(c2ccccc2)c2ccc(Cl)cc2)CC1` (stereo unspecified), the growth with SK-MEL-2 melanoma was 117%; in the experiment on EKVX NSCLC, 94.8%; in the experiment with SN12C renal, 101%; in the experiment with UO-31 renal, 76.3%; in the experiment with TK-10 renal it was 78.3%; in the experiment on ACHN renal, 98.7%. The growth is 77.5% in the experiment on CAKI-1 renal; 56.1% with A498 renal; 103% with CCRF-CEM leukemia; 89.5% with MOLT-4 leukemia; 101% with RPMI-8226 leukemia; 105% in the experiment on OVCAR-8 ovarian. Further, the growth with OVCAR-5 ovarian is 98.8%; in the experiment with OVCAR-4 ovarian, 84.2%; in the experiment on SK-OV-3 ovarian, 110%; in the experiment on OVCAR-3 ovarian, 104%; in the experiment with HS 578T breast, 86.3%; with NCI/ADR-RES ovarian, 94%.
Consider `Cc1cc2c(C(C)C)c(O)c(O)c(C=Nc3ccccc3[N+](=O)[O-])c2c(O)c1-c1c(C)cc2c(C(C)C)c(O)c(O)c(C=Nc3ccccc3[N+](=O)[O-])c2c1O`, for which the growth was 96.6% in the experiment with SK-MEL-2 melanoma; 60.7% with EKVX NSCLC; 84.9% in the experiment on SN12C renal; 84% in the experiment with UO-31 renal; 84.2% with TK-10 renal; 83.3% in the experiment on ACHN renal. Moreover, the growth in the experiment with CAKI-1 renal was 88%; with A498 renal, 101%; in the experiment on CCRF-CEM leukemia, 35%; in the experiment with MOLT-4 leukemia, 26.2%; with RPMI-8226 leukemia, 61.5%; with OVCAR-8 ovarian it was 76.2%. For the same compound, the growth in the experiment on OVCAR-5 ovarian is 102%; in the experiment with OVCAR-4 ovarian, 74.4%; with SK-OV-3 ovarian it was 97.5%; with IGROV1 ovarian, 80.6%; in the experiment on OVCAR-3 ovarian it was 79.1%; in the experiment with HS 578T breast, 81%. Moreover, the growth with NCI/ADR-RES ovarian is 94.8%.
Regarding `Oc1cc2ccccc2c(-c2c(O)c(O)cc3ccccc23)c1O`, the growth in the experiment on SK-MEL-2 melanoma was 5.57% (active); in the experiment with EKVX NSCLC, 35.9%; with SN12C renal, 49.3%; with UO-31 renal it was 13.7%; with TK-10 renal, 19.4%; in the experiment on ACHN renal, 23.2%. For the same compound, the growth was 19.1% with CAKI-1 renal; 59.1% in the experiment on A498 renal; -12.5% (active) in the experiment with CCRF-CEM leukemia; 30.6% in the experiment with MOLT-4 leukemia; -33.3% (active) in the experiment on RPMI-8226 leukemia; 39% with OVCAR-8 ovarian. Besides, the growth was 51.8% with OVCAR-5 ovarian; 27.3% with OVCAR-4 ovarian; 31.7% in the experiment on SK-OV-3 ovarian; -47.5% (active) with IGROV1 ovarian; 44.9% with OVCAR-3 ovarian; 33.9% in the experiment with HS 578T breast. Moreover, the growth with NCI/ADR-RES ovarian was 23%.
Consider `CCNc1ccc2ccccc2c1N=Nc1ccc(N=Nc2ccccc2)cc1`, for which the growth in the experiment on SK-MEL-2 melanoma is 64.6%; in the experiment with EKVX NSCLC, 98.5%; with SN12C renal, 96%; in the experiment on UO-31 renal it was 71.1%; with TK-10 renal, 128%; in the experiment with ACHN renal it was 95.2%. Further, the growth was 107% in the experiment on CAKI-1 renal; 137% in the experiment on A498 renal; 95.8% with CCRF-CEM leukemia; 82.2% with MOLT-4 leukemia; 95.9% in the experiment with RPMI-8226 leukemia; 104% in the experiment with OVCAR-8 ovarian. For the same compound, the growth in the experiment with OVCAR-5 ovarian was 93.1%; in the experiment on OVCAR-4 ovarian it was 98.4%; in the experiment on SK-OV-3 ovarian, 97.4%; with IGROV1 ovarian, 0.773% (active); with OVCAR-3 ovarian it was 109%; in the experiment with HS 578T breast, 110%. Also, the growth in the experiment on NCI/ADR-RES ovarian is 109%.
Regarding `O=c1cc(Cl)nc2ccccn12`, the growth is 110% in the experiment with SK-MEL-2 melanoma; 102% with EKVX NSCLC; 102% in the experiment with SN12C renal; 84% in the experiment on UO-31 renal; 105% in the experiment on TK-10 renal; 110% in the experiment with ACHN renal. In addition, the growth in the experiment on CAKI-1 renal was 96.1%; in the experiment with A498 renal, 103%; in the experiment on CCRF-CEM leukemia, 119%; in the experiment on MOLT-4 leukemia, 106%; in the experiment with RPMI-8226 leukemia it was 114%; with OVCAR-8 ovarian, 110%. Moreover, the growth with OVCAR-5 ovarian is 101%; in the experiment on OVCAR-4 ovarian, 120%; with SK-OV-3 ovarian, 110%; with IGROV1 ovarian, 96.5%; in the experiment on OVCAR-3 ovarian it was 100%; with HS 578T breast, 104%. Moreover, the growth with NCI/ADR-RES ovarian was 104%.
For the compound `O=C(c1ccc(Cl)cc1)N1CCCCC1`, the growth is 102% in the experiment with SK-MEL-2 melanoma; 98.1% in the experiment with EKVX NSCLC; 92.2% with SN12C renal; 93.3% in the experiment with UO-31 renal; 91% in the experiment with TK-10 renal; 101% in the experiment with ACHN renal. In addition, the growth was 97.4% with CAKI-1 renal; 73.3% with A498 renal; 93.3% in the experiment with CCRF-CEM leukemia; 96.9% in the experiment on SR leukemia; 102% in the experiment with RPMI-8226 leukemia; 106% with OVCAR-8 ovarian. The growth is 102% with OVCAR-5 ovarian; 113% in the experiment on OVCAR-4 ovarian; 105% in the experiment with SK-OV-3 ovarian; 105% in the experiment with IGROV1 ovarian; 112% in the experiment on OVCAR-3 ovarian; 23.2% in the experiment with HS 578T breast. Besides, in the experiment with NCI/ADR-RES ovarian, the growth is 102%.
Consider `NC(=S)N/N=C/c1ccc(OC(=O)COc2ccccc2)cn1`, for which the growth in the experiment on SK-MEL-2 melanoma is 69.3%; with EKVX NSCLC it was 109%; in the experiment on SN12C renal it was 34.7%; in the experiment on UO-31 renal, 24.5%; in the experiment on TK-10 renal it was 74.7%; with ACHN renal, 8.03% (active). Moreover, the growth in the experiment on CAKI-1 renal is 3.88% (active); in the experiment with A498 renal, 70.5%; with CCRF-CEM leukemia it was 18.9%; in the experiment on MOLT-4 leukemia, 22.3%; with RPMI-8226 leukemia it was 55.2%; in the experiment with OVCAR-8 ovarian, 29.6%. Also, the growth in the experiment on OVCAR-5 ovarian is 120%; with OVCAR-4 ovarian, 69.1%; in the experiment with SK-OV-3 ovarian, 90.4%; in the experiment on IGROV1 ovarian it was 54.6%; with OVCAR-3 ovarian, 60.2%; with HS 578T breast, 116%. For the same compound, in the experiment on NCI/ADR-RES ovarian, the growth is 26.8%.
With `Cc1ccc(N2C(=O)c3cccc4c(N)c(S(=O)(=O)O)cc(c34)C2=O)cc1`, the growth in the experiment on SK-MEL-2 melanoma was 82.3%; with EKVX NSCLC, 113%; with SN12C renal it was 105%; in the experiment on UO-31 renal it was 77.3%; with TK-10 renal, 124%; with ACHN renal it was 102%. In addition, the growth with CAKI-1 renal is 108%; in the experiment on A498 renal, 136%; with CCRF-CEM leukemia, 100%; with MOLT-4 leukemia, 115%; with RPMI-8226 leukemia, 104%; with OVCAR-8 ovarian it was 107%. For the same compound, the growth with OVCAR-5 ovarian is 84.7%; in the experiment on OVCAR-4 ovarian, 117%; with SK-OV-3 ovarian, 106%; in the experiment with IGROV1 ovarian, 35.6%; in the experiment on OVCAR-3 ovarian it was 121%; with HS 578T breast it was 106%. Besides, in the experiment with NCI/ADR-RES ovarian, the growth was 103%.
